Columns and labels:
Experiment in all cases: DAPPL (digital affinity profiling via proximity ligation, sequencing); 10 mM Tris-HCl pH 7.5, 50 mM NaCl, 1 mM DTT, 4% glycerol, room temperature, 30 min; GST-TFs on glutathione beads, 16-mer random dsDNA library, 0.1% formaldehyde crosslink after washing; high values mean tight binding
[1] = target: T1, FEV (Homo sapiens, UniProt Q99581 1-238); conditions: protein: recombinant; tags: N-terminal GST; dsDNA, one strand shown
T1 sequence: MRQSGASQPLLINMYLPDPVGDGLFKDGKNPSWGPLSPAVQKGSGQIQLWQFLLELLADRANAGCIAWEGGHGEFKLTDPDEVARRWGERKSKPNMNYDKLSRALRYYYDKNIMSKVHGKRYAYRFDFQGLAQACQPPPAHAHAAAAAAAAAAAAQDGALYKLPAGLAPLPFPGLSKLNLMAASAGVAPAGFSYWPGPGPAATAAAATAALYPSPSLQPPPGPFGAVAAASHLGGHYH
How it was run: (§1)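 Each value of binding signal is a hexamer's read frequency for a factor divided by the same hexamer's frequency in the tag-only sample. Barcoded, bead-captured GST fusions of human transcription factors made in yeast were pooled with that sample and incubated with 200 nmole of a random double-stranded 16-mer DNA library in Tris/NaCl/DTT/glycerol buffer at room temperature for 30 min. Washing, 0.1% formaldehyde crosslinking, proximity ligation, PCR and Illumina NextSeq500 sequencing followed.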

[2] = target: ETV5 (Homo sapiens, UniProt P41161 1-510); conditions: protein: recombinant; tags: N-terminal GST; dsDNA, one strand shown
Sequence of ETV5 (P41161 whole entry): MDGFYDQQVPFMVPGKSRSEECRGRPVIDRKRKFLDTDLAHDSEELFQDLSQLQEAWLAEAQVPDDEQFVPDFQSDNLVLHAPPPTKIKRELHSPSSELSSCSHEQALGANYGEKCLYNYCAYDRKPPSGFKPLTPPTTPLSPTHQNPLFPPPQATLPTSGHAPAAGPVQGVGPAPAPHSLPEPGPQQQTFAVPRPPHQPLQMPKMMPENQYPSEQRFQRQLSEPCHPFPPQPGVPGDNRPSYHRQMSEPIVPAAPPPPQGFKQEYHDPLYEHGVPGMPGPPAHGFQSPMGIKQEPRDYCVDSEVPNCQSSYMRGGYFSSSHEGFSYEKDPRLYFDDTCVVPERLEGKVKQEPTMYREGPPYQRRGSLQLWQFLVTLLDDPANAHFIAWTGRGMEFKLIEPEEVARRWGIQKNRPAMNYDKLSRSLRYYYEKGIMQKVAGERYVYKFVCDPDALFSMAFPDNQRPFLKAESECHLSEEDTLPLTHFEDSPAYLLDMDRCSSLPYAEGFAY
How it was run: as §1

[3] = target: HSF1 (Homo sapiens, UniProt Q00613 1-529); conditions: protein: recombinant; tags: N-terminal GST; chain copies: 3; dsDNA, one strand shown
Sequence of HSF1 (Q00613 whole entry): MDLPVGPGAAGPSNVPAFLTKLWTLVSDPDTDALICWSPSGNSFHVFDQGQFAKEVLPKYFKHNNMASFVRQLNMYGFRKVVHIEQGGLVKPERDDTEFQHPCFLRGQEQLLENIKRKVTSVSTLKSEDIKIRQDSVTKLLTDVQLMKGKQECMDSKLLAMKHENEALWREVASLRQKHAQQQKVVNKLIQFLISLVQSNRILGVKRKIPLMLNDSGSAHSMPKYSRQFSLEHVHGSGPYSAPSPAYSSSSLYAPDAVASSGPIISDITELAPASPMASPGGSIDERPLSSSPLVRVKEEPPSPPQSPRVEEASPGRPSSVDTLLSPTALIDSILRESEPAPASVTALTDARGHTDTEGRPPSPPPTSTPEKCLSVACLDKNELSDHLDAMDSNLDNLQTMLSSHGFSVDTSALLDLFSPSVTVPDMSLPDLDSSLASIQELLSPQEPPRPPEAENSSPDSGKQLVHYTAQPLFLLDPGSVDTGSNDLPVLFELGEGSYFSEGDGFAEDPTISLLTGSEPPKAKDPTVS
How it was run: as §1

[4] = target: T2, SPIC (Homo sapiens, UniProt Q8N5J4 1-248); conditions: protein: recombinant; tags: N-terminal GST; dsDNA, one strand shown
T2 sequence: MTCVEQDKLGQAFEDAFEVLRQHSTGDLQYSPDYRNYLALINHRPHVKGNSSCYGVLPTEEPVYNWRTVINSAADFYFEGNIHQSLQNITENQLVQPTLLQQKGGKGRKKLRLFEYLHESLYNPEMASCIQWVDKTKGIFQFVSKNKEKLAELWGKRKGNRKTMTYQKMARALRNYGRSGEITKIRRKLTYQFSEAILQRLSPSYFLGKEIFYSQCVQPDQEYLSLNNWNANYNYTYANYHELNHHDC
How it was run: as §1

[5] = target: ELF4 (Homo sapiens, UniProt Q99607 1-663); conditions: protein: recombinant; tags: N-terminal GST; dsDNA, one strand shown
Sequence of ELF4 (Q99607 whole entry): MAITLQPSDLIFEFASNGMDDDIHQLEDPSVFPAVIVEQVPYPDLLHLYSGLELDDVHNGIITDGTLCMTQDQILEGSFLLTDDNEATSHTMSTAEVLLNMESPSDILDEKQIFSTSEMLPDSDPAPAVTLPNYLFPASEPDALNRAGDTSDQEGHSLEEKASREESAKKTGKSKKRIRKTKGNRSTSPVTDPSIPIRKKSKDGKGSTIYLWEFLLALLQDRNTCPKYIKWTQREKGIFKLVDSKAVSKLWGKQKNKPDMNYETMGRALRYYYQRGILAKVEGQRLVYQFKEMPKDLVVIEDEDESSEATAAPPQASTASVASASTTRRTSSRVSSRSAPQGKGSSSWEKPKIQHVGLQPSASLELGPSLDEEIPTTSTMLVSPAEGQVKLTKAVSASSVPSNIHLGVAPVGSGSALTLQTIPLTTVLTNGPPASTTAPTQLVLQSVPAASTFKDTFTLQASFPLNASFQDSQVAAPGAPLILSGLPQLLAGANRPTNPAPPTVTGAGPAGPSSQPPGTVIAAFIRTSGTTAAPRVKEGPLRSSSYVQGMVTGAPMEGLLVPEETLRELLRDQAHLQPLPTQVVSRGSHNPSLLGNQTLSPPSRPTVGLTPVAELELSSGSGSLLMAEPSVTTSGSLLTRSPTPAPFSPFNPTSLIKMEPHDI
How it was run: as §1

[6] = target: T3, ELK4 (Homo sapiens, UniProt P28324-2 1-405); conditions: protein: recombinant; tags: N-terminal GST; dsDNA, one strand shown
T3 sequence: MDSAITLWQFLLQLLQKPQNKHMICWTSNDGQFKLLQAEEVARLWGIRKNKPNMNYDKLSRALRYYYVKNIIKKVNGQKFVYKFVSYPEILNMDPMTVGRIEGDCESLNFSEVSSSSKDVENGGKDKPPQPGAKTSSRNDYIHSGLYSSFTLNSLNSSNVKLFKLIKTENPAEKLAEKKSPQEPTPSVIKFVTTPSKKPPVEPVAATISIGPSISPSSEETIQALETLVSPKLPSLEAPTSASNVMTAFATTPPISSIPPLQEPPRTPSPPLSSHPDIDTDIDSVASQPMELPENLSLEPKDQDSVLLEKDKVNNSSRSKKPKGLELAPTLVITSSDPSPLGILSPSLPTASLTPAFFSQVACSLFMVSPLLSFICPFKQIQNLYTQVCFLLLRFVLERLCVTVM
How it was run: as §1

[7] = target: T4, ETV2 (Homo sapiens, UniProt O00321 1-342); conditions: protein: recombinant; tags: N-terminal GST; dsDNA, one strand shown
T4 sequence: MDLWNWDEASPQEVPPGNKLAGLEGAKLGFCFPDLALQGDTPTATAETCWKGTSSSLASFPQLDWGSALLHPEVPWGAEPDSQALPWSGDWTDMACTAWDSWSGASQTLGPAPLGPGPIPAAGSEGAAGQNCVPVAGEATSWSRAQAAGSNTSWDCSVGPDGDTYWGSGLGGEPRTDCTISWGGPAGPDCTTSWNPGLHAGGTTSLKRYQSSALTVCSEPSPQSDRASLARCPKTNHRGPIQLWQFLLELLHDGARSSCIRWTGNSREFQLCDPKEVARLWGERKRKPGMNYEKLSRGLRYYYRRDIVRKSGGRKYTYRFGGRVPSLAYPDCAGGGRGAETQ
How it was run: as §1

[8] = target: T5, ELF3 (Homo sapiens, UniProt P78545 1-371); conditions: protein: recombinant; tags: N-terminal GST; dsDNA, one strand shown
T5 sequence: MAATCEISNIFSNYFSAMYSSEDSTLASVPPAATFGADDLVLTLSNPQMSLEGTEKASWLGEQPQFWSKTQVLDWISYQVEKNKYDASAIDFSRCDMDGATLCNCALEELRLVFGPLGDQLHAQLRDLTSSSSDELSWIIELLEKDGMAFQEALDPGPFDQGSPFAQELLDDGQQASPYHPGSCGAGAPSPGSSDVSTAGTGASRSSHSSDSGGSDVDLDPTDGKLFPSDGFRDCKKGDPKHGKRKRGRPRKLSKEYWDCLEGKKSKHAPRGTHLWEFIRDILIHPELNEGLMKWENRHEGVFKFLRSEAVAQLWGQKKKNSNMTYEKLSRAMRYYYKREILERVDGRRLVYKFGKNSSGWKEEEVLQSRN
How it was run: as §1

[9] = target: CRX (Homo sapiens, UniProt O43186 1-299); conditions: protein: recombinant; tags: N-terminal GST; dsDNA, one strand shown
Sequence of CRX (O43186 whole entry): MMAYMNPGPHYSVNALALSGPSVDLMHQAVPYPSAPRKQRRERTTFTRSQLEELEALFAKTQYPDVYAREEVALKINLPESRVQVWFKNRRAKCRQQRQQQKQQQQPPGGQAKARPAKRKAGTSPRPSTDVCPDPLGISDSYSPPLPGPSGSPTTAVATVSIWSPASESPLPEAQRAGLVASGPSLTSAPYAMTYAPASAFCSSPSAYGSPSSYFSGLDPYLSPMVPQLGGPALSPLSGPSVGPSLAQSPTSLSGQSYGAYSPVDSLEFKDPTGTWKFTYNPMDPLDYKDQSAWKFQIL
How it was run: as §1

[10] = target: ETV1 (Homo sapiens, UniProt P50549 1-477); conditions: protein: recombinant; tags: N-terminal GST; dsDNA, one strand shown
Sequence of ETV1 (P50549 whole entry): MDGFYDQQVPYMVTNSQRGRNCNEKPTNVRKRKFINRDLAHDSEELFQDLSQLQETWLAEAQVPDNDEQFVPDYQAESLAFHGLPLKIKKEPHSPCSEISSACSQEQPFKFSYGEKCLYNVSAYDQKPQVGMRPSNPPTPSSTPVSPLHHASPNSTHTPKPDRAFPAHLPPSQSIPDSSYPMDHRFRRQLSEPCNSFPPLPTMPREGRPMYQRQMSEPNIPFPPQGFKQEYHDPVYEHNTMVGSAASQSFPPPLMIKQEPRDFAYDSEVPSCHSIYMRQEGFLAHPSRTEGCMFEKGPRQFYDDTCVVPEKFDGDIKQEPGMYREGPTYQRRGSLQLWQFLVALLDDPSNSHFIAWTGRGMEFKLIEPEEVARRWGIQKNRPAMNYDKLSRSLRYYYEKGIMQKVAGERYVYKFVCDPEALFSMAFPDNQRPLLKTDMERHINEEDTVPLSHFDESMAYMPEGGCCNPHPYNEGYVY
How it was run: as §1

[11] = target: T6, ERF (Homo sapiens, UniProt P50548 1-548); conditions: protein: recombinant; tags: N-terminal GST; dsDNA, one strand shown
T6 sequence: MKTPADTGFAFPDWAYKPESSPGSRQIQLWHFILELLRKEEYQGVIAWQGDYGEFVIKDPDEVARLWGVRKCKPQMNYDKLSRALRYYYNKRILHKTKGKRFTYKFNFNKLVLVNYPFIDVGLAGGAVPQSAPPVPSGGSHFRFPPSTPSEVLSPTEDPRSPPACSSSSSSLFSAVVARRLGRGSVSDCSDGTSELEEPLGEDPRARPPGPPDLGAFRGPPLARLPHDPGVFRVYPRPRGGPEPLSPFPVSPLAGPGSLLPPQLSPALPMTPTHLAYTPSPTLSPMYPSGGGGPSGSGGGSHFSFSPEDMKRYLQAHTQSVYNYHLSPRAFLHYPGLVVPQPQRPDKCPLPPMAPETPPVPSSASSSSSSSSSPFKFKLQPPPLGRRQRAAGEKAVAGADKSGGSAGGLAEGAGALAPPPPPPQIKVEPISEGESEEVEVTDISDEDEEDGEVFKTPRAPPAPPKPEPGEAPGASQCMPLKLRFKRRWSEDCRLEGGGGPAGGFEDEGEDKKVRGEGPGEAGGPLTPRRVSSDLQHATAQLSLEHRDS
How it was run: as §1

[12] = target: T7, ETV3L (Homo sapiens, UniProt Q6ZN32 1-361); conditions: protein: recombinant; tags: N-terminal GST; dsDNA, one strand shown
T7 sequence: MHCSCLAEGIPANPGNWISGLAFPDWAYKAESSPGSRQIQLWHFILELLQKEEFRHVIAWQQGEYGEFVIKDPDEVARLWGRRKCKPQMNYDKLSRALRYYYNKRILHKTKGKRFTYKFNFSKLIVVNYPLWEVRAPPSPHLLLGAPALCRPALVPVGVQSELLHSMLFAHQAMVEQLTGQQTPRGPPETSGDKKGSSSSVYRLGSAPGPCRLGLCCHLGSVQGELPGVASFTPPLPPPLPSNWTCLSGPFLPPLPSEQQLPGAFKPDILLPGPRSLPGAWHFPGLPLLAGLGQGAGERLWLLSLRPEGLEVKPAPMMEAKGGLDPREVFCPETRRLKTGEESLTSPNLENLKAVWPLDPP
How it was run: as §1

[13] = target: T8, ETS2 (Homo sapiens, UniProt P15036 1-469); conditions: protein: recombinant; tags: N-terminal GST; dsDNA, one strand shown
T8 sequence: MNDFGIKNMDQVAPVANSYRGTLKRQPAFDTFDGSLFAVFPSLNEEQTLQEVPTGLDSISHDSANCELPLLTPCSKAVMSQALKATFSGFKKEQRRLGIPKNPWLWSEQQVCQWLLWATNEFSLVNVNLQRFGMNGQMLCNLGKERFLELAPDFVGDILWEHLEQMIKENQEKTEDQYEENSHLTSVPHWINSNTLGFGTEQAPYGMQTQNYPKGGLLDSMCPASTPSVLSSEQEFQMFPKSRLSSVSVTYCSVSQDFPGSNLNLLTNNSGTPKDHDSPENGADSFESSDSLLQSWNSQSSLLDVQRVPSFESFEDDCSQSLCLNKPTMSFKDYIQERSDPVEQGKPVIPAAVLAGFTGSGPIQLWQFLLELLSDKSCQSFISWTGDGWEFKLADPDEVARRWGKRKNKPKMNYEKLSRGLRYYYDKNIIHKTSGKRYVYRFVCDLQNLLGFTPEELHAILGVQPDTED
How it was run: as §1

[14] = target: T9, SPDEF (Homo sapiens, UniProt O95238 1-335); conditions: protein: recombinant; tags: N-terminal GST; dsDNA, one strand shown
T9 sequence: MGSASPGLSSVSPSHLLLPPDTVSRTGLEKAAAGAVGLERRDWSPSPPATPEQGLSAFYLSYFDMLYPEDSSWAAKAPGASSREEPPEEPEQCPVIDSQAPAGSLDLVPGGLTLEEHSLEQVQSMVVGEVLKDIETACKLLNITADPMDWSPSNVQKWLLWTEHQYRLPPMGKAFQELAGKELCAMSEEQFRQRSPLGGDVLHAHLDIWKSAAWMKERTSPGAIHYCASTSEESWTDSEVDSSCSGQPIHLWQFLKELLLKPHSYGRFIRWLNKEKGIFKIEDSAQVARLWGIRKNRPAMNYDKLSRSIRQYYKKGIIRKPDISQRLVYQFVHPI
How it was run: as §1

[15] = target: T10, ETV7 (Homo sapiens, UniProt Q9Y603 1-341); conditions: protein: recombinant; tags: N-terminal GST; dsDNA, one strand shown
T10 sequence: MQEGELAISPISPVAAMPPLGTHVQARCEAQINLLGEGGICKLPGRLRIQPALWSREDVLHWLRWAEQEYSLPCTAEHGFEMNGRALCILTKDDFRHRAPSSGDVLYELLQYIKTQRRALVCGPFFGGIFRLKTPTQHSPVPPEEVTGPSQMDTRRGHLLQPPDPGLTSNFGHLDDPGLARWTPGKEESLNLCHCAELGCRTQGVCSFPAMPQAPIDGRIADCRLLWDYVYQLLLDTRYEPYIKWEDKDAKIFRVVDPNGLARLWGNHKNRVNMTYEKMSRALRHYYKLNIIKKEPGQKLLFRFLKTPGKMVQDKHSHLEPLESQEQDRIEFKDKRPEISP
How it was run: as §1

[16] = target: T11, ELF5 (Homo sapiens, UniProt Q9UKW6-2 1-255); conditions: protein: recombinant; tags: N-terminal GST; dsDNA, one strand shown
T11 sequence: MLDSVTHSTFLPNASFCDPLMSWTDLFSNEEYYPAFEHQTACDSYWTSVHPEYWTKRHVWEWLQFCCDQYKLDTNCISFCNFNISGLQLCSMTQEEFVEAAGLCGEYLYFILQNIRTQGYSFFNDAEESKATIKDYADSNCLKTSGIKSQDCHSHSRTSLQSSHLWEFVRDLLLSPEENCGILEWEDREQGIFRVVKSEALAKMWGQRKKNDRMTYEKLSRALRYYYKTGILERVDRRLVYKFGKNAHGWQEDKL
How it was run: as §1

[17] = target: T12, ETV3 (Homo sapiens, UniProt P41162-2 1-143); conditions: protein: recombinant; tags: N-terminal GST; dsDNA, one strand shown
T12 sequence: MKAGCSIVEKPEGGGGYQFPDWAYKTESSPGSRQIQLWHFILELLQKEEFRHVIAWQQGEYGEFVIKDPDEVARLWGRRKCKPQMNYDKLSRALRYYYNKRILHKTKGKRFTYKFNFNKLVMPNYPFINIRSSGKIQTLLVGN
How it was run: as §1

[18] = target: ETV6 (Homo sapiens, UniProt P41212 1-452); conditions: protein: recombinant; tags: N-terminal GST; dsDNA, one strand shown
Sequence of ETV6 (P41212 whole entry): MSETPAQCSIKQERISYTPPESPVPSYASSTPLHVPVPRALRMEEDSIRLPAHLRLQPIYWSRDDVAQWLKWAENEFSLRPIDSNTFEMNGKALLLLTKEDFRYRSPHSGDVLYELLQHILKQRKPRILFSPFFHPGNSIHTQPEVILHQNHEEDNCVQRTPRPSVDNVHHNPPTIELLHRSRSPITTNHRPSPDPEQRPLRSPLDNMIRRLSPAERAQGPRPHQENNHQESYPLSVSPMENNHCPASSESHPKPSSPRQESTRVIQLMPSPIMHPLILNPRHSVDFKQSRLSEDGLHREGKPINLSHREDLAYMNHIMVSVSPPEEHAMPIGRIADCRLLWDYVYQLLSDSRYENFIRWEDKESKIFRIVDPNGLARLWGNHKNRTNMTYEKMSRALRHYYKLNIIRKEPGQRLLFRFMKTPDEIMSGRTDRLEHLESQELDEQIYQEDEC
How it was run: as §1

AAAAAT
binding signal [1]: 1.27 fold enrichment (6-mer frequency, TF over GST control)
binding signal [2]: 1.3 fold enrichment (6-mer frequency, TF over GST control)
binding signal [3]: 1.5 fold enrichment (6-mer frequency, TF over GST control)
binding signal [4]: 1.25 fold enrichment (6-mer frequency, TF over GST control)
binding signal [5]: 1.38 fold enrichment (6-mer frequency, TF over GST control)
binding signal [6]: 1.31 fold enrichment (6-mer frequency, TF over GST control)
binding signal [7]: 1.49 fold enrichment (6-mer frequency, TF over GST control)
binding signal [8]: 1.25 fold enrichment (6-mer frequency, TF over GST control)
binding signal [9]: 1.4 fold enrichment (6-mer frequency, TF over GST control)
binding signal [10]: 1.26 fold enrichment (6-mer frequency, TF over GST control)
binding signal [11]: 1.35 fold enrichment (6-mer frequency, TF over GST control)
binding signal [12]: 1.34 fold enrichment (6-mer frequency, TF over GST control)
binding signal [13]: 1.3 fold enrichment (6-mer frequency, TF over GST control)
binding signal [14]: 1.21 fold enrichment (6-mer frequency, TF over GST control)
binding signal [15]: 1.34 fold enrichment (6-mer frequency, TF over GST control)
binding signal [16]: 1.3 fold enrichment (6-mer frequency, TF over GST control)
binding signal [17]: 1.29 fold enrichment (6-mer frequency, TF over GST control)
binding signal [18]: 1.35 fold enrichment (6-mer frequency, TF over GST control)
